Source: PubChem BioAssay (NCATS)
Records with an inconclusive call do not appear. A number with no mark means an inactive call. Active and inactive are the calls of the source. Calls come from the whole dose curve; as a rule, active = well fitted curve in the direction sought with a large enough effect in the signal ratio, with a control signal flat (not every such curve was filed as active); inconclusive = small, poorly fitted or top-dose-only effect, or effect the other way, or a change in a side signal; inactive = no such curve, though single readings can be large or run the other way; the % refers to the signal ratio.

molecular target: Peroxisome proliferator-activated receptor gamma (Homo sapiens) (UniProt P37231); assay: qHTS assay for small molecule agonists of peroxisome proliferator-activated receptor gamma signaling (AID 588536); conditions: HEK293 PPARg-UAS-bla, beta-lactamase ratio, 16 h, percent of rosiglitazone response, DMSO as zero; series mostly up to 76.7 µM; activation: at the top concentration
Description: NIH Chemical Genomics Center [NCGC] U.S. Environmental Protection Agency [EPA] National Institutes of Environmental Health Sciences [NIEHS] National Toxicology Program [NTP] NCGC Assay Overview The Peroxisome proliferator-activated receptors (PPARs) are lipid-activated transcription factors of the nuclear receptor superfamily with three distinct subtypes namely PPAR alpha, PPAR delta (also called PPAR beta) and PPAR gamma. All these subtypes heterodimerizes with Retinoid X receptor (RXR) and these heterodimers regulate transcription of various genes. PPAR-gamma (glitazone receptor) agonists have been used in the treatment of type 2 diabetes and dyslipidaemia. It is involved in the regulation of glucose and lipid metabolism. PPAR-gamma activates certain genes like Paraoxonase 1 which is responsible for hydrolyzing organophosphates. PPAR-gamma agonists may also be therapeutically important in the treatment of coronary artery disease, obesity and cancer and atherosclerosis.
NCGC Assay Protocol Summary Using a beta-lactamase reporter-gene under control of Peroxisome Proliferator-Activated-gamma (PPAR-gamma) response element, a cell-based assay [GeneBLAzer PPAR-gamma-UAS-bla assay developed by Invitrogen] was used to measure PPAR-gamma ligands signaling. GeneBLAzer PPAR-gamma-UAS-bla-HEK293 cells were used with assay medium containing 1% charcoal/dextran treated FBS. The assay was performed in clear bottom black Greiner 1536-well plates. Rosiglitazone was used in the screen as the positive control. Library compounds were measured for their ability to stimulate the reporter gene activity. Compounds were screened in a titration series in 1536-well format. The fluorescence intensity (405 nm excitation, 460/530 nm emission) was measured using an EnVision plate reader. Data was normalized relative to Rosiglitazone control (2 uM, 100%), and DMSO only wells (basal, 0%). Concentration-response titration points for each compound were fitted to the Hill equation yielding concentrations of half-maximal stimulation (EC50) and maximal response (efficacy) values. qHTS protocol for PPAR-gamma beta-lactamase assay in agonist mode [Step] [Parameter] [Value] [Description] 1. Reagent; 6 uL; 3000 cells/well 2. Incubation; 37 C for 6 - 6.5 hrs 3. Compounds; 23 nL; 0.59 nM to 92 uM 4. Controls (Rosiglitazone); 23 nL, - One column with dose response, start 19 uM, 1:3 dilutions in duplicates - Final concentrations of 2 uM and 0.5 uM in two columns 5. Incubation; 37 C for 16 hrs 6. Detection reagent; 1 uL of CCF4-dye 7. Incubation; RT for 2 hrs 8. Detection; Fluorescence; Envision plate reader

Peroxisome proliferator-activated receptor gamma (Homo sapiens), sequence (P37231 whole entry, looked up): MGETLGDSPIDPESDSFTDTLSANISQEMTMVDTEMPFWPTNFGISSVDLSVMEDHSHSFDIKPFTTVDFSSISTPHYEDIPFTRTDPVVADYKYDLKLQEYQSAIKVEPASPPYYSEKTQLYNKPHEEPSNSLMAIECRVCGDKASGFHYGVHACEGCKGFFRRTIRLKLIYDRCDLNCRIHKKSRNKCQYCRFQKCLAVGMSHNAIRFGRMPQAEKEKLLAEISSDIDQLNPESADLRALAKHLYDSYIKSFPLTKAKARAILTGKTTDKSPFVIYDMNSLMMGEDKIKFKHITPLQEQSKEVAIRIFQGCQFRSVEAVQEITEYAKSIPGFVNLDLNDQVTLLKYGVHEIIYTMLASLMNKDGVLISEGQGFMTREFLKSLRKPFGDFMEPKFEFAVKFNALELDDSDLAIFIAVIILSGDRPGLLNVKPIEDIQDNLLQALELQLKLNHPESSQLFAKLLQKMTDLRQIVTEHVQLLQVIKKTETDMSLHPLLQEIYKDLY

Compound	outcome	activation
CC(C)(c1ccccc1)c1ccc(O)cc1	inactive	
O=C=NC1CCCCC1	inactive	
CCNc1nc(Cl)nc(NC(C)C)n1	inactive	
ClC(Cl)=C(c1ccc(Cl)cc1)c1ccc(Cl)cc1	inactive	
S=C=Nc1cccc2ccccc12		-1.82%
ClC(Cl)=C(Cl)Cl	inactive	
c1ccc(N=Nc2ccccc2)cc1	inactive	
CCN(CC)c1ccccc1		-1.32%
CCCOC(=O)c1ccccc1C(=O)OCCC	inactive	
COc1nc(NC(C)C)nc(NC(C)C)n1		-0.722%
CCCCCCCCCc1ccc(O)cc1	inactive	
COP(=S)(OC)Oc1ccc([N+](=O)[O-])cc1		-4.65%
C=CC(=C)C		2.69%
Clc1cc(Cl)c(-c2cc(Cl)c(Cl)cc2Cl)cc1Cl		-5.41%
NC(=S)Nc1ccccc1	inactive	
CCCCOCCOP(=O)(OCCOCCCC)OCCOCCCC	inactive	
CC(O)CCl (stereo not given)	inactive	
O=C(Cl)/C=C/C(=O)Cl		0.899%
C=C(Cl)Cl		-0.484%
O=[N+]([O-])c1ccc(Cl)c(Cl)c1		5.28%

Compound	outcome	activation
c1ccc(OP(Oc2ccccc2)Oc2ccccc2)cc1	inactive	
C=CC(C)=O		0.742%
O=[N+]([O-])c1cccc2ccccc12	inactive	
CC(C)OC(=O)Nc1cccc(Cl)c1		-0.294%
CCc1cccc(CC)c1N(COC)C(=O)CCl		-13.9%
COc1ccc(C=O)cc1OC	inactive	
C=CCOC(=O)c1ccccc1N		1.91%
CCCC(=O)Cl		8.25%
COC1=CC(=O)OC(CCc2ccccc2)C1 (stereo not given)		1.48%
O=NN(c1ccccc1)c1ccccc1	inactive	
CNC(=O)N(C)c1nnc(C(C)(C)C)s1		-7.01%
Nc1c(Cl)c(Cl)nc(C(=O)O)c1Cl	inactive	
CC(C)Nc1nc(Cl)nc(NC(C)C)n1		8.06%
Brc1ccccc1	inactive	
c1nc[nH]n1		3.3%
CNC(=O)CSP(=S)(OC)OC		-5.17%
[O-][Br+2]([O-])O	inactive	
CCC[CH2][Sn]([Cl])([Cl])[Cl]		-3.32%
Cc1cccc([N+](=O)[O-])c1	inactive	
C=C(C)C(=O)OCC1CO1 (stereo not given)		-1.33%
